Calls of active or inactive are those of the source. The rule behind the calls is not given here.

L-lactate dehydrogenase (Plasmodium falciparum (isolate CDC / Honduras)), sequence (Q27743 whole entry, looked up): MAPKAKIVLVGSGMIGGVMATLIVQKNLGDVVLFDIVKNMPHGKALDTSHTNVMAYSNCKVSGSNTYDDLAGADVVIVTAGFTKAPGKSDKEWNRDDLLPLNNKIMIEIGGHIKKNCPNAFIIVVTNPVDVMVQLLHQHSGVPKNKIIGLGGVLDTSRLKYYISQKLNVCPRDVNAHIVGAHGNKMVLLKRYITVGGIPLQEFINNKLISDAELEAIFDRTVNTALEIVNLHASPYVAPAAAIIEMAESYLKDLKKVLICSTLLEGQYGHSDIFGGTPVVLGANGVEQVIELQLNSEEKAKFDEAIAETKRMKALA

One assay concerns the target L-lactate dehydrogenase (Plasmodium falciparum (isolate CDC / Honduras)) (UniProt Q27743). Kind of assay: PfLDH activity inhibition – cell lysate, 3D7 strain, counter-screen for P. falciparum growth inhibition project (AID 2304).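 Note: 0% = vehicle and 100% = reference inhibitor.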 Particulars: P. falciparum 3D7 crude extract, LDH APAD/NBT absorbance; at 2 µM; hits give high values. (Counterscreens check selectivity or assay interference.)
A word on the inhibition: it is the relative decrease from the control value, in per cent. Regarding `CN1CCCN(Cc2ccc(-c3cccc(NC(=O)c4ccc(C#N)cc4)c3)cc2)CC1`, the inhibition was -5% (inactive).

For the compound `COc1ccc(C2CCN(C#N)C2)cc1OC1CCCC1` (stereo not given), the inhibition was 2% (inactive).

For the compound `COc1cc2nc(N3CCN(C(=O)c4cccc(I)c4)CC3)nc(N)c2cc1OC`, the inhibition is 2% (inactive).

As to `CN(CCNCc1ccc(-c2cccc(-c3nc4ccccc4[nH]3)c2)cc1)S(C)(=O)=O`, the inhibition was -2% (inactive).

For `COc1cccc2c(C)cc(NCc3ccc(Cl)cc3)nc12`, the inhibition is 5% (inactive).

Turning to `CCOC(=O)c1[nH]c(-c2cccnc2)nc1NC(=S)NCc1ccccc1`, the inhibition is 1% (inactive).

As to `CCOC(=O)c1cnc2c(OC)cc(OC)c(Cl)c2c1Nc1ccccc1`, the inhibition is -3% (inactive).

With `FC(F)(F)c1ccc2nc(-c3ccc(-c4ccc(CNCC5CCCO5)cc4)s3)[nH]c2c1` (stereo not given), the inhibition was -6% (inactive).

Take `CCCCOP(=O)(OCCCC)C(=Cc1ccc(O)c2ccccc12)P(=O)(OCCCC)OCCCC`: the inhibition was -6% (inactive).

Take `Cc1cc2c3c(N)nc(N)nc3ccc2n1C(C)C`: the inhibition was 2% (inactive).

In the case of `CN1CCN(CC(=O)Nc2ccc(-c3cccc(-c4nc5ccc(F)cc5[nH]4)c3)cc2)CC1`, the inhibition is 3% (inactive).

In the case of `CCN1CCC(N(Cc2ccc(-c3ccc(C(F)(F)F)cc3)cc2)C(=O)Cn2c(CCc3cccc(F)c3F)cc(=O)c3cn(C)nc32)CC1`, the inhibition was 2% (inactive).

In the case of `O=C(Nc1ccc(N2CCN(c3ncccc3C(F)(F)F)CC2)nc1)c1cccs1`, the inhibition is -7% (inactive).

Take `COCCn1c(-c2cccc(Cl)c2)nn(-c2ccc([N+](=O)[O-])cc2C#N)c1=S`: the inhibition is 0% (inactive).

For `O=S(=O)(NCCN1CCCC1)c1cccc(-c2ccc(CNCc3ccccc3)cc2)c1`, the inhibition was -8% (inactive).

With `COc1cccc(NC(=O)[C@H](C(C)C)n2c(=O)[nH]c3ccccc3c2=O)c1`, the inhibition is -1% (inactive).

`C=CCN1Cc2c(O)cccc2C(c2ccc(O)c(O)c2)C1` (stereo not given): the inhibition was 0% (inactive).

On to `COc1cc(C(C)C)ccc1N1CCN(CCCCNC(=O)c2ccc(NC(=O)c3ccc(Cl)cc3)cc2)CC1`, for which the inhibition was 3% (inactive).

For the compound `CCCNS(=O)(=O)c1ccc(NC(=O)C(C)Oc2ccc([N+](=O)[O-])cc2)cc1` (stereo not given), the inhibition was 3% (inactive).

Regarding `CC(C)CN1CCCN(Cc2cccc(NC(=O)c3ccc(Cl)c(Cl)c3)c2)CC1`, the inhibition is 0% (inactive).

In the case of `COc1ccccc1C(=O)N1CCN(Cc2cccs2)CC1`, the inhibition is -1% (inactive).

As for `Cc1ccc(CNC(=O)[C@H](CC(C)C)Nc2cc(C)nc(NCc3ccccc3C)n2)cc1`, the inhibition is 1% (inactive).

As for `CCC[C@]1(C)CSc2ccccc2[C@@H](c2ccccc2)N1`, the inhibition is -3% (inactive).

With `COc1ccc(-c2cccc(NC(=O)c3cccc(Cl)c3)c2)cc1CNC(C)C`, the inhibition is -2% (inactive).

Consider `CCn1c(Sc2ccc(C#N)c([N+](=O)[O-])c2)nnc1-c1cc(OC)cc(OC)c1`, for which the inhibition is -2% (inactive).

For the compound `CC1(C)N=C(N)N=C(N)N1OCCSCCON1C(N)=NC(N)=NC1(C)C`, the inhibition was -4% (inactive).

Consider `Cc1ccc(S(=O)(=O)N2CCN(C(=O)c3cc(-c4ccccc4)n[nH]3)CC2)cc1`, for which the inhibition is -7% (inactive).

For the compound `CN(C)CCNCc1ccc(-c2cccc(-c3nc4ccccc4[nH]3)c2)cc1`, the inhibition was 6% (inactive).

`COc1cc(NC(=O)c2c(-c3c(F)cccc3Cl)noc2C)c(OC)cc1Cl`: the inhibition is 5% (inactive).

With `Cc1occc1C(=O)Nc1nc(-c2ccccn2)nc2ccsc12`, the inhibition is 5% (inactive).

Take `COc1ccc(NCCCNc2ccnc3ccccc23)cc1`: the inhibition was 2% (inactive).

With `c1ccc(CN2CCN(c3cc(-c4cncc(-c5ccccc5)c4)nc(-c4ccccc4)n3)CC2)cc1`, the inhibition is 0% (inactive).

Take `O=C(Nc1ccccc1)c1ccc(-c2cc3ccncc3cc2OC2CCNCC2)s1`: the inhibition was -2% (inactive).

With `Cc1nc2nc(N)nc(N)c2c(C)c1Cc1c(Cl)cccc1Cl`, the inhibition was -1% (inactive).

With `O=C(/C=C/c1ccc(Cl)c(Cl)c1)NCCCCCN1CCC(CCNC(=O)Cc2ccc(Cl)cc2)CC1`, the inhibition is -8% (inactive).

In the case of `Cc1c(F)cc(C(=O)NC2CC2)cc1-c1ccc2c(cnn2S(=O)(=O)c2ccc(Cl)s2)c1`, the inhibition is -4% (inactive).

Consider `Cc1cccc2[nH]c(-c3ccc(-c4ccc(CN5CCC(C(N)=O)CC5)cc4)cc3)nc12`, for which the inhibition was 1% (inactive).

Turning to `CC(Cc1ccc(NC(=O)c2ccc(CNCCCCc3ccccc3)cc2)cc1)NCCc1cccc(Cl)c1` (stereo not given), the inhibition is -1% (inactive).

With `NC1=NC(c2ccccc2)(c2ccccc2)C(=O)N1CCCCc1ccccn1`, the inhibition is -4% (inactive).

Consider `OCC(c1ccccc1)n1c(COc2ccc(Cl)cc2)nc2c(OCCCN3CCCCC3)cccc21` (stereo not given), for which the inhibition was -7% (inactive).

Test system in a further assay: not listed separately
Kind of assay: inhibition of 3D7 malaria parasite growth – strain 3D7 (AID 2306).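 Note: 0% = DMSO wells and 100% = chloroquine plus artemisinin control wells.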 The following applies: P. falciparum 3D7 erythrocytic growth, LDH absorbance, 72 h; at 2 µM; hits give high values.
As for `CN1CCCN(Cc2ccc(-c3cccc(NC(=O)c4ccc(C#N)cc4)c3)cc2)CC1`, the growth inhibition was 100% (active).

Regarding `COc1ccc(C2CCN(C#N)C2)cc1OC1CCCC1` (stereo not given), the growth inhibition was 102% (active).

As for `COc1cc2nc(N3CCN(C(=O)c4cccc(I)c4)CC3)nc(N)c2cc1OC`, the growth inhibition was 88% (active).

Turning to `CN(CCNCc1ccc(-c2cccc(-c3nc4ccccc4[nH]3)c2)cc1)S(C)(=O)=O`, the growth inhibition was 101% (active).

As to `COc1cccc2c(C)cc(NCc3ccc(Cl)cc3)nc12`, the growth inhibition was 97% (active).

Take `CCOC(=O)c1[nH]c(-c2cccnc2)nc1NC(=S)NCc1ccccc1`: the growth inhibition is 101% (active).

On to `CCOC(=O)c1cnc2c(OC)cc(OC)c(Cl)c2c1Nc1ccccc1`, for which the growth inhibition is 99% (active).

`FC(F)(F)c1ccc2nc(-c3ccc(-c4ccc(CNCC5CCCO5)cc4)s3)[nH]c2c1` (stereo not given): the growth inhibition was 101% (active).

Regarding `CCCCOP(=O)(OCCCC)C(=Cc1ccc(O)c2ccccc12)P(=O)(OCCCC)OCCCC`, the growth inhibition is 84% (active).

On to `Cc1cc2c3c(N)nc(N)nc3ccc2n1C(C)C`, for which the growth inhibition was 93% (active).

Consider `CN1CCN(CC(=O)Nc2ccc(-c3cccc(-c4nc5ccc(F)cc5[nH]4)c3)cc2)CC1`, for which the growth inhibition was 100% (active).

Take `CCN1CCC(N(Cc2ccc(-c3ccc(C(F)(F)F)cc3)cc2)C(=O)Cn2c(CCc3cccc(F)c3F)cc(=O)c3cn(C)nc32)CC1`: the growth inhibition is 95% (active).

As to `O=C(Nc1ccc(N2CCN(c3ncccc3C(F)(F)F)CC2)nc1)c1cccs1`, the growth inhibition is 83% (active).

Consider `COCCn1c(-c2cccc(Cl)c2)nn(-c2ccc([N+](=O)[O-])cc2C#N)c1=S`, for which the growth inhibition is 100% (active).

`O=S(=O)(NCCN1CCCC1)c1cccc(-c2ccc(CNCc3ccccc3)cc2)c1`: the growth inhibition is 95% (active).

On to `COc1cccc(NC(=O)[C@H](C(C)C)n2c(=O)[nH]c3ccccc3c2=O)c1`, for which the growth inhibition is 101% (active).

Consider `C=CCN1Cc2c(O)cccc2C(c2ccc(O)c(O)c2)C1` (stereo not given), for which the growth inhibition was 97% (active).

Take `COc1cc(C(C)C)ccc1N1CCN(CCCCNC(=O)c2ccc(NC(=O)c3ccc(Cl)cc3)cc2)CC1`: the growth inhibition was 98% (active).

As for `CCCNS(=O)(=O)c1ccc(NC(=O)C(C)Oc2ccc([N+](=O)[O-])cc2)cc1` (stereo not given), the growth inhibition was 100% (active).

For the compound `CC(C)CN1CCCN(Cc2cccc(NC(=O)c3ccc(Cl)c(Cl)c3)c2)CC1`, the growth inhibition was 91% (active).

`COc1ccccc1C(=O)N1CCN(Cc2cccs2)CC1`: the growth inhibition is 96% (active).

With `Cc1ccc(CNC(=O)[C@H](CC(C)C)Nc2cc(C)nc(NCc3ccccc3C)n2)cc1`, the growth inhibition was 87% (active).

In the case of `CCC[C@]1(C)CSc2ccccc2[C@@H](c2ccccc2)N1`, the growth inhibition was 87% (active).

As for `COc1ccc(-c2cccc(NC(=O)c3cccc(Cl)c3)c2)cc1CNC(C)C`, the growth inhibition was 102% (active).

Turning to `CCn1c(Sc2ccc(C#N)c([N+](=O)[O-])c2)nnc1-c1cc(OC)cc(OC)c1`, the growth inhibition was 93% (active).

For the compound `CC1(C)N=C(N)N=C(N)N1OCCSCCON1C(N)=NC(N)=NC1(C)C`, the growth inhibition was 95% (active).

Regarding `Cc1ccc(S(=O)(=O)N2CCN(C(=O)c3cc(-c4ccccc4)n[nH]3)CC2)cc1`, the growth inhibition is 91% (active).

For `CN(C)CCNCc1ccc(-c2cccc(-c3nc4ccccc4[nH]3)c2)cc1`, the growth inhibition is 101% (active).

Consider `COc1cc(NC(=O)c2c(-c3c(F)cccc3Cl)noc2C)c(OC)cc1Cl`, for which the growth inhibition was 89% (active).

As to `Cc1occc1C(=O)Nc1nc(-c2ccccn2)nc2ccsc12`, the growth inhibition is 98% (active).

As to `COc1ccc(NCCCNc2ccnc3ccccc23)cc1`, the growth inhibition is 88% (active).

For `c1ccc(CN2CCN(c3cc(-c4cncc(-c5ccccc5)c4)nc(-c4ccccc4)n3)CC2)cc1`, the growth inhibition is 88% (active).

In the case of `O=C(Nc1ccccc1)c1ccc(-c2cc3ccncc3cc2OC2CCNCC2)s1`, the growth inhibition is 100% (active).

Regarding `Cc1nc2nc(N)nc(N)c2c(C)c1Cc1c(Cl)cccc1Cl`, the growth inhibition was 94% (active).

Consider `O=C(/C=C/c1ccc(Cl)c(Cl)c1)NCCCCCN1CCC(CCNC(=O)Cc2ccc(Cl)cc2)CC1`, for which the growth inhibition was 83% (active).

Regarding `Cc1c(F)cc(C(=O)NC2CC2)cc1-c1ccc2c(cnn2S(=O)(=O)c2ccc(Cl)s2)c1`, the growth inhibition was 81% (active).

On to `Cc1cccc2[nH]c(-c3ccc(-c4ccc(CN5CCC(C(N)=O)CC5)cc4)cc3)nc12`, for which the growth inhibition was 91% (active).

On to `CC(Cc1ccc(NC(=O)c2ccc(CNCCCCc3ccccc3)cc2)cc1)NCCc1cccc(Cl)c1` (stereo not given), for which the growth inhibition was 100% (active).

For the compound `NC1=NC(c2ccccc2)(c2ccccc2)C(=O)N1CCCCc1ccccn1`, the growth inhibition is 94% (active).

As to `OCC(c1ccccc1)n1c(COc2ccc(Cl)cc2)nc2c(OCCCN3CCCCC3)cccc21` (stereo not given), the growth inhibition is 90% (active).

The values are drawn from PubChem BioAssay.
